In PubChem BioAssay:
Values without a mark were called inactive. Active and inactive are the calls of the source.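 The calls were made as follows: active = inhibition at or above 50% relative to wild type and mutant plate controls; inactive = inhibition below 50%.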

Assay: inhibitors of Chlamydomonas gravitaxis, primary screen, whole organism, Chlamydomonas reinhardtii, WT vs cilia-less mutant, absorbance, 96-well (AID 463189);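 also: 0% = wild type cc124 cells in DMSO and 100% = ciliumless bld1 mutant cells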
Settings: OD600 absorbance, 2 days, at 10 µM, active compounds read high

For `O=c1ccn([C@@H]2O[C@H](COP(=O)(O)OP(=O)(O)O)[C@@H](O)[C@H]2O)c(=O)[nH]1`, the inhibition was 13.9%.

With `COc1cccc(-c2cc(=O)c3ccccc3o2)c1N` the inhibition was 0.351%.

With `C[N+](C)(C)CCO` the inhibition was 2.98%.

`CC(C)C[C@H](NC(=O)[C@@H](O)[C@H](N)Cc1ccccc1)C(=O)O` gave an inhibition of 3.44%.

`NCC(O)c1ccc(O)c(O)c1` (configuration not stated) gave an inhibition of -2.37%.

For `CCCCCCCCCCCCCCCC(=O)NCC(COP(=O)([O-])OCC[N+](C)(C)C)OCC` (configuration not stated), the inhibition was -1.73%.

`CC(C)(C(=O)O)c1ccc(C(O)CCCN2CCC(C(O)(c3ccccc3)c3ccccc3)CC2)cc1` (configuration not stated) gave an inhibition of -1.29%.

Work on `COc1cc2c(c(OC)c1OC)-c1ccc(OC)c(=O)cc1[C@@H](NC(C)=O)CC2` yielded an inhibition of 4.38%.

For `O=c1[nH]c2cc(Cl)ccc2c(O)c1-c1ccc(Oc2ccccc2)cc1`, the inhibition was 5.4%.

`CC(C)[C@@H]1NC(=O)[C@H](CCCCN)NC(=O)[C@@H](Cc2c[nH]c3ccccc23)NC(=O)[C@H](Cc2ccc(O)cc2)NC(=O)[C@H](C)N(C)C(=O)[C@H](Cc2ccccc2)NC1=O` gave an inhibition of 6.6%.

Compound `O=C1Cc2c([nH]c3ccc(Br)cc23)-c2ccccc2N1` has an inhibition of -1.32%.

Work on `OC[C@H]1O[C@@H](n2cnc3c(Nc4ccccc4)ncnc32)C(O)[C@H]1O` (some centres not stated) yielded an inhibition of -0.892%.

For `O=C1O/C(=C/Br)CCC1c1cccc2ccccc12` (configuration not stated), the inhibition was -0.58%.

`CC(C)NCC(O)c1cc(O)cc(O)c1` (configuration not stated) gave an inhibition of 11.3%.

Work on `C[C@](N)(Cc1ccc(O)c(O)c1)C(=O)O` yielded an inhibition of 5.26%.

`CN/C(=C\[N+](=O)[O-])NCCSCc1ccc(CN(C)C)o1` gave an inhibition of 1.86%.

In the case of `CCOC(=O)c1ncn2c1CN(C)C(=O)c1cc(F)ccc1-2`, the inhibition is reported as 1.79%.

In the case of `NC(=S)c1ccc[n+]([C@@H]2O[C@@H](COP(=O)([O-])OP(=O)(O)OC[C@H]3O[C@@H](n4cnc5c(N)ncnc54)C(OP(=O)(O)O)[C@H]3O)C(O)C2O)c1` (some centres not stated), the inhibition is reported as 6.21%.

`Cn1c(=O)c2[nH]c(-c3ccccc3)nc2n(C)c1=O` gave an inhibition of -0.378%.

For `N[C@@H]1CONC1=O`, the inhibition was 0.59%.

`NCCCNCCCCNCCCN` showed an inhibition of -2.56%.

For `NCCNS(=O)(=O)c1cccc2cnccc12`, the inhibition was -4.46%.

In the case of `COc1cc(CNC(=O)CCCCCCC(C)C)ccc1O`, the inhibition is reported as -1.4%.

In the case of `O=c1[nH]c(=O)n([C@H]2C[C@H](O)[C@@H](CO)O2)cc1Br`, the inhibition is reported as 2.45%.

`N[C@@H](Cc1ccc(F)cc1)C(=O)O` gave an inhibition of 2.39%.

With `CC1(C)CCC2=C(O1)c1ccccc1C(=O)C2=O` the inhibition was 153% (active).

For `O=C(NCCNCC(O)COc1ccc(O)cc1)N1CCOCC1` (configuration not stated), the inhibition was 10.1%.

`CC12CC3CC(C)(C1)CC(N)(C3)C2` showed an inhibition of 3.51%.

In the case of `CC1CN(S(=O)(=O)c2cccc3cnccc23)CCN1` (configuration not stated), the inhibition is reported as 5.73%.

With `CC(C)(C)c1cc(/C=C(\C#N)C(N)=S)cc(C(C)(C)C)c1O` the inhibition was 35.4%.

`O=C(Nc1ccccc1)c1cc([N+](=O)[O-])ccc1Cl` showed an inhibition of 2.4%.

`COc1ccccc1N1CCN(CCN2C(=O)CC3(CCCC3)CC2=O)CC1` showed an inhibition of -4.14%.

With `Cn1cc(C(=O)OCC2CCN(CCNS(C)(=O)=O)CC2)c2ccccc21` the inhibition was 6.02%.

`FC(F)(F)c1ccccc1-n1ccnc1` showed an inhibition of 2.41%.

With `Cc1nc(N=Nc2ccc(C(=O)O)cc2)c(COP(=O)(O)O)c(C=O)c1O` the inhibition was 8.14%.

With `CC(C)NC[C@H](O)c1ccc(O)c(O)c1` the inhibition was 8.51%.

With `NCCCCCCNS(=O)(=O)c1cccc2c(Cl)cccc12` the inhibition was 7.85%.

`C=C[C@H]1CN2CCC1C[C@H]2[C@H](O)c1ccnc2ccc(OC)cc12` (some centres not stated) gave an inhibition of -14.7%.

In the case of `Cc1cc(C)c(NC(=O)C[C@H](CC(=O)O)c2cccc3ccccc23)c(C(=O)N2CCC3(CCCC3)CC2)c1`, the inhibition is reported as 13.6%.

Work on `O=C(O)CCC/C=C\C[C@@H]1[C@@H](/C=C/[C@H](O)C2Cc3ccccc3C2)[C@@H](F)C[C@@H]1O` yielded an inhibition of -14%.

With `Cc1nc(N=Nc2ccc(S(=O)(=O)O)cc2S(=O)(=O)O)c(COP(=O)(O)O)c(C=O)c1O` the inhibition was 2.65%.

Work on `S=C(Nc1ccccc1)Nc1nccs1` yielded an inhibition of 7.29%.

In the case of `OC[C@H]1O[C@@H](n2cnc3c(N[C@H]4CC5CCC4C5)ncnc32)[C@H](O)[C@@H]1O` (some centres not stated), the inhibition is reported as 2.84%.

In the case of `C#C[C@]1(O)CC[C@H]2[C@@H]3CCC4=Cc5oncc5CC4(C)[C@H]3CCC21C` (some centres not stated), the inhibition is reported as 4.97%.

With `Nc1ncnc2c1ncn2[C@@H]1O[C@H](C(=O)NC2CC2)[C@H](O)C1O` (some centres not stated) the inhibition was 7.98%.

In the case of `O=c1[nH]c(=O)n([C@H]2C[C@H](O)[C@@H](CO)O2)cc1/C=C/Br`, the inhibition is reported as 6.74%.

`CC(C)c1ccc2c(c1)c(SC(C)(C)C)c(CC(C)(C)C(=O)O)n2Cc1ccc(Cl)cc1` gave an inhibition of 9.82%.

Work on `Clc1cccc(Cl)c1NC1=NCCN1` yielded an inhibition of 5.28%.

`COc1ccccc1N1CCN(CCCCNS(=O)(=O)c2cccc3c(N(C)C)cccc23)CC1` showed an inhibition of -0.327%.

With `CCCn1c(=O)c2[nH]c(-c3ccc(OCC(=O)Nc4ccc(C#N)cc4)cc3)nc2n(CCC)c1=O` the inhibition was 4.77%.

Compound `C=C[C@H]1CN2CCC1C[C@@H]2[C@@H](O)c1ccnc2ccc(OC)cc12` (some centres not stated) has an inhibition of 5.44%.

Compound `CN1CCc2cc(O)c(O)cc2C(c2ccccc2)C1` (configuration not stated) has an inhibition of 2.5%.

Work on `Cc1cc(O)c2c(c1)C(=O)c1cc(O)cc(O)c1C2=O` yielded an inhibition of -10.7%.

Compound `C#CCN(C)CCCOc1ccc(Cl)cc1Cl` has an inhibition of 24.1%.

`CCCCCCCCCCCCCCCC(=O)OC(CC(=O)O)C[N+](C)(C)C` (configuration not stated) gave an inhibition of 2.15%.

Compound `O=c1c(O)c(-c2cc(O)c(O)c(O)c2)oc2cc(O)cc(O)c12` has an inhibition of 9.46%.

In the case of `N[C@@H](Cc1ccc(O)c(O)c1)C(=O)O`, the inhibition is reported as 2.49%.

In the case of `O=C(O)CCc1nc(-c2ccccc2)c(-c2ccccc2)o1`, the inhibition is reported as 7.1%.

For `CC(=O)N1CCN(c2ccc(OC[C@H]3CO[C@](Cn4ccnc4)(c4ccc(Cl)cc4Cl)O3)cc2)CC1`, the inhibition was 74.8% (active).

Compound `CC(C)(CO)Cc1cc(C(C)(C)C)c(O)c(C(C)(C)C)c1` has an inhibition of -2.65%.

Compound `Cc1[nH]c(=O)c(C#N)cc1-c1ccncc1` has an inhibition of 8.79%.

For `Clc1ccc(N2CCN(Cc3c[nH]c4ncccc34)CC2)cc1`, the inhibition was 5.9%.

In the case of `CCCCNc1c(C(=O)OCC)c(C)nc2c1cnn2CC`, the inhibition is reported as 8.88%.

In the case of `OCC1O[C@H](O)C(Cl)C(O)C1O` (some centres not stated), the inhibition is reported as 4.68%.

For `CCOC(=O)C(C)(C)Oc1ccc(Cl)cc1`, the inhibition was -6.65%.

In the case of `CC[N+](CC)(CC)CC(=O)Nc1c(C)cccc1C`, the inhibition is reported as 6.77%.

For `COc1ccccc1N1CCN(CCN(C(=O)c2ccc(F)cc2)c2ccccn2)CC1`, the inhibition was 0.605%.

Work on `CC(C)C[C@H](NC(=O)C1OC1C(=O)O)C(=O)NCCCCN=C(N)N` (some centres not stated) yielded an inhibition of -4.58%.

Compound `NCCCCNCCCN` has an inhibition of -15.4%.

`OC[C@H]1O[C@@H](n2cnc3c(NC4CCCC4)ncnc32)C(O)[C@H]1O` (some centres not stated) gave an inhibition of 2.66%.

For `NCCS(=O)(=O)O`, the inhibition was 8.8%.

For `N.N.O=C(O)C1(C(=O)O)CCC1.[Pt+2]`, the inhibition was 3.35%.

Work on `Cc1cc(C)c(/C=C2\C(=O)Nc3ccccc32)[nH]1` yielded an inhibition of 25.9%.

For `NCCC1CCCC(CCN)N1` (configuration not stated), the inhibition was 5.08%.

Work on `CCOC(=O)Nc1ccc(NCc2ccc(F)cc2)nc1N` yielded an inhibition of 3.93%.

Compound `C=CCN1CCc2c(cc(O)c(O)c2Br)[C@@H](c2ccccc2)C1` has an inhibition of 0.67%.

For `Oc1ccc(Cn2cc[nH]c2=S)cc1`, the inhibition was 7.18%.

Compound `NC(N)=NC(N)=Nc1ccccc1` has an inhibition of 4.74%.

For `Nc1nc2ccc(Cl)cc2c2nc(-c3ccco3)nn12`, the inhibition was 1.54%.

`CC(N)=O` gave an inhibition of 0.285%.

For `CNCCC(Oc1ccccc1OC)c1ccccc1` (configuration not stated), the inhibition was 13.4%.

For `CN1C2CCC1CC(OC(c1ccccc1)c1ccccc1)C2` (configuration not stated), the inhibition was 1.86%.

In the case of `CC(C)NC[C@H](O)COc1ccc(CC(N)=O)cc1`, the inhibition is reported as -3.21%.

Work on `CSC(=N)N` yielded an inhibition of 7.24%.

`FC(F)(F)c1cc(CO[C@H]2CCCN[C@H]2c2ccccc2)cc(C(F)(F)F)c1` gave an inhibition of 14.5%.

`C[C@]12CC[C@@H]3c4ccc(O)cc4CC[C@H]3[C@@H]1CC[C@@H]2O` gave an inhibition of 5.14%.

For `Nc1nc(Cl)nc2c1ncn2[C@@H]1O[C@H](COP(=O)(O)OP(=O)(O)OP(=O)(O)O)[C@H](O)C1O` (some centres not stated), the inhibition was 0.076%.

`CN(C)CCOC(=O)COc1ccc(Cl)cc1` gave an inhibition of 5.22%.

With `N#C/C(=C\c1ccc(O)c(O)c1)C(=O)NCc1ccccc1` the inhibition was -4.45%.

Compound `COc1cc(C(O)CO)ccc1O` (configuration not stated) has an inhibition of 1.74%.

`CC(C)(C)NCC(O)COc1nsnc1N1CCOCC1` (configuration not stated) gave an inhibition of -8.84%.

Work on `CC(C)Cn1c(=O)n(C)c(=O)c2[nH]cnc21` yielded an inhibition of 1.72%.

`NC(=O)CC[C@H](N)C(=O)O` gave an inhibition of -13.2%.

For `CCN1CCc2nc(N)oc2CC1`, the inhibition was 6.74%.

`CN(C)CCCO[C@@H]1[C@H]2OC(C)(C)O[C@H]2O[C@@H]1C(O)CO` (some centres not stated) showed an inhibition of 0.355%.

`O=C1c2ccccc2-c2n[nH]c3cccc1c23` showed an inhibition of 34.8%.

Compound `Cc1nc(N=Nc2cc(S(=O)(=O)O)c3cc([N+](=O)[O-])cc(S(=O)(=O)O)c3c2)c(COP(=O)(O)O)c(C=O)c1O` has an inhibition of 0.765%.

Compound `CNCC(O)c1ccc(O)c(O)c1` (configuration not stated) has an inhibition of 4.49%.

Work on `c1ccc(-c2ccccn2)nc1` yielded an inhibition of 1.35%.

Compound `C[N+](C)(C)CCOC(=O)CCC(=O)OCC[N+](C)(C)C` has an inhibition of -7.41%.

For `N=C(N)SCCc1cccc(CCSC(=N)N)c1`, the inhibition was 2.04%.

`O=C(O)[C@@H]1C[C@H](C(=O)O)N1` showed an inhibition of 1.3%.

Work on `Cc1ccccc1/C=C/C1=NCCN1` yielded an inhibition of 3.42%.

Compound `Nc1ncnc2c1ncn2C1CCCC1` has an inhibition of -2.12%.

`O=C1CCC(c2ccc(-n3ccnc3)cc2)=NN1` gave an inhibition of -5.18%.

For `CC1(NCC(O)COc2cccc3[nH]ccc23)CCC(C(C)(C)NC(=O)CBr)CC1` (configuration not stated), the inhibition was 5.45%.

Compound `C[C@@H]1C(=O)NC2=Nc3cccc(Cl)c3CN21` has an inhibition of 1.72%.

`COc1ccccc1OCC(O)CN1CCN(CC(=O)Nc2c(C)cccc2C)CC1` (configuration not stated) showed an inhibition of 8.13%.

`CC(=O)O[C@H]1CC2(C)[C@@H](C[C@@H](O)[C@H]3[C@@]4(C)CC[C@@H](O)[C@@H](C)[C@@H]4CC[C@@]32C)C1=C(CCC=C(C)C)C(=O)O` (some centres not stated) gave an inhibition of 1.57%.

With `NC(=NCc1ccccc1)NC(=O)c1nc(Cl)c(N)nc1N` the inhibition was -1.5%.

Work on `CN(C)CCC=C1c2ccccc2C=Cc2ccccc21` yielded an inhibition of 12.9%.

Work on `CNC1(C)C2CCC(C2)C1(C)C` (configuration not stated) yielded an inhibition of 2.45%.
